Data on 40 molecules can be found in PubChem BioAssay (NCATS).

Records with an inconclusive call do not appear. A call without a number means that no potency is given here. Active and inactive are the calls of the source. The call rests on the fitted dose curve.

Chain of Estrogen receptor (Homo sapiens) (P03372 whole entry, looked up): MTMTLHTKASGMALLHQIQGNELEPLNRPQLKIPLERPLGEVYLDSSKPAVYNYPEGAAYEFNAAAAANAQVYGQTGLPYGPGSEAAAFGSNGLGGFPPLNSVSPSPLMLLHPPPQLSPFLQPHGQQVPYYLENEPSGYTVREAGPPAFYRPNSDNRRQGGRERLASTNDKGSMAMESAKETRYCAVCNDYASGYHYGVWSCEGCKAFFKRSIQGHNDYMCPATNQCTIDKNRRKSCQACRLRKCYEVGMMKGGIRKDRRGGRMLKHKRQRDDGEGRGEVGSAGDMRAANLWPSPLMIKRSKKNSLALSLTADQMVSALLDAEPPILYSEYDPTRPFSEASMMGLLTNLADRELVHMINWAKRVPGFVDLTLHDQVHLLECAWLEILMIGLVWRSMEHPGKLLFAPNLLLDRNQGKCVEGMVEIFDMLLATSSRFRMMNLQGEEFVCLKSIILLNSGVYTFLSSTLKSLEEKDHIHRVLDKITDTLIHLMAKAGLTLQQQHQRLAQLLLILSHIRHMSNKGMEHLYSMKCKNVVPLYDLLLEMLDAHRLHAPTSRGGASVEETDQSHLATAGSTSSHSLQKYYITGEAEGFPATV

The target in this assay is Estrogen receptor (Homo sapiens) (UniProt P03372). In words: qHTS assay for small molecule agonists of estrogen receptor alpha signaling (AID 588514). Further: nearly all actives have a fitted effect of over 70% in size. The following applies: ER-alpha-UAS-bla HEK293, beta-lactamase ratio, 18 h; series mostly up to 76.8 µM. The source says:
NIH Chemical Genomics Center [NCGC]
U.S. Environmental Protection Agency [EPA]
National Institutes of Environmental Health Sciences [NIEHS]
National Toxicology Program [NTP]
Estrogen receptor alpha (ER-alpha) is an important member of nuclear hormone receptors. ER-alpha plays important role in breast cancer as well as in other women's health issues. The majority of breast cancers is estrogen receptor (ER) positive and depends on estrogen for growth. There is also growing concern for some of environmental chemicals which may contribute the increasing the incidence of breast cancer. Therefore, it is important to understand the effect of environmental chemicals in ER-alpha signaling pathway.
NCGC Assay Protocol Summary
Using a beta-lactamase reporter-gene under control of the ER response element, a cell-based assay [ER-alpha-UAS-bla GripTiteTM cell-Based Assay from Invitrogen] was used to measure ER-alpha signaling pathway in agonist mode. ER-alpha-UAS-bla-GripTite HEK 293 cells were used with assay medium containing 2% charcoal/dextran treated FBS, 0.1 mM NEAA and 1 mM sodium pyruvate. Cells were cultured in this assay medium overnight in the flasks before the assay. The assay was performed in clear bottom black Greiner 1536-well plates. 17-beta-estradiol was used as a positive control in the screen. Library compounds were measured for their ability to either stimulate the reporter gene activity. Compounds were screened in a titration series in 1536-well format. […] Data was normalized relative to 17-beta-estradiol control (20 nM, 100%), and DMSO only wells (basal, 0%). Concentration-response titration points for each compound were fitted to the Hill equation yielding concentrations of half-maximal stimulation (EC50) and maximal response (efficacy) values.
qHTS protocol for ER-alpha beta-lactamase assay in agonist mode
[Step] [Parameter] [Value] [Description]
1. Reagent; 6 uL; 5000 cells/well
2. Incubation; 37 C for 4 hrs
4. Controls (17-beta-estradiol); 23 nL
- Dose response, start 1uM, 1:3 dilutions with duplicates
- Two columns with 20 and 0.5 nM (final) concentration.
5. Incubation; 37 C for 18 hrs
6. Detection reagent; 1 uL of CCF4-dye
7. Incubation; RT for 2 hrs
8. Detection; Fluorescence; Envision plate reader or Acumen plate reader
For orientation: Quantitative high-throughput screening tests each substance at several concentrations.
With `O=C(Cl)c1c(Cl)cccc1Cl`, the Potency result is “inactive”. As for `CC(=O)Nc1ccc(C)cc1`, the entry is “inactive”; as for `Cc1cccc([N+](=O)[O-])c1C(=O)O`, “inactive”; as for `Cc1ccc2ccccc2c1[N+](=O)[O-]`, “inactive”.

For the molecule `Cc1ccc2ncccc2c1`, the Potency entry is “inactive”. As for `C/C(C=O)=C/c1ccccc1`, the entry is “inactive”; as for `c1ccc2c(c1)Oc1ccccc1S2`, “inactive”. In the case of `CC(=O)c1nccs1` it was “inactive”; in that of `CC/C=C/C#N`, “inactive”. As to `Cc1ccccc1C(N)=O`, the Potency result is “inactive”.

`CC(C)Nc1ccccc1`: the Potency result is “inactive”. Consider `NC(=O)c1ccccc1[N+](=O)[O-]`, for which the Potency entry is “inactive”.

As for `Nc1ccc(Cl)cc1[N+](=O)[O-]`, the Potency result was “inactive”.

Turning to `CCCCCCCCCCCCC1CO1` (stereo not given), the Potency entry is “inactive”. As for `CC(C)N(C)C`, the Potency entry is “inactive”. In the case of `Cc1ccc(C(C)(C)C)cc1` it was “inactive”. Turning to `C1COC1`, the Potency result is “inactive”. As for `Nc1nc2ccccc2[nH]1`, the entry is “inactive”; as for `CC(C)CO`, “inactive”; as for `[O-]/[N+](=N\O)c1ccccc1`, “inactive”. Regarding `CCC(C)(C)OC`, the Potency entry is “inactive”. In the case of `C=C(C)C(=O)OCCCCCCCCCC` it was “inactive”; in that of `C=C(C)C(=O)OCCCCCC`, “inactive”. In the case of `OCCO` it was “inactive”. In the case of `C=CCOC(=O)COCCC(C)C` it was “inactive”; in that of `Nc1cccc([N+](=O)[O-])c1`, “inactive”; in that of `O=c1[nH][nH]c(=O)c2cc([N+](=O)[O-])ccc12`, “inactive”.

Regarding `Cc1ccccc1C=O`, the Potency entry is “inactive”. As to `OC/C(Br)=C(\Br)CO`, the Potency entry was “inactive”. In the case of `CC(C)c1ccccc1` it was “inactive”; in that of `CCCCCCCCC`, “inactive”. In the case of `Clc1cc(Cl)cc(Cl)c1` it was “inactive”; in that of `COC(=O)CCC(=O)OC`, “inactive”. In the case of `Nc1cc(Cl)c([N+](=O)[O-])cc1O` it was “inactive”; in that of `CCCCCCO`, “inactive”; in that of `C=Cc1ccccc1C=C`, “inactive”. On to `Cc1ccco1`, for which the Potency result is “inactive”. `CCCCCCCCC/C=C/CC1CC(=O)OC1=O` (stereo not given): the Potency result is “inactive”. For the molecule `CN(C)CCCNCCCN`, the Potency result was “inactive”. As for `Nc1ccc(F)cc1F`, the entry is “inactive”.
